Assay results as given in PubChem BioAssay AID1259422 (The Scripps Research Institute Molecular Screening Center, 2018).
Among all 640,000 compounds or so, about 9,300 (1.5%) were called active. Rule as the data show it: active = inhibition above about 32%; inactive = the rest. Only a selection was taken, and actives are over-represented in it overall.

Assay: TEAD-YAP interaction inhibition, primary screen, TEAD-YAP interaction inhibitor project, luminescence, HEK-TIYL cells (AID 1259422);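 also: 0% = median of test compound wells and 100% = reference inhibitor wells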
Details: TEAD-Gal4/YAP UAS-luciferase luminescence, at 9.12 µM, active compounds read high

SMILES	inhibition
COc1ccccc1-c1cc2nc(C)c(CCC(=O)O)c(C)n2n1	48.5% (active)
CCn1c(=O)[nH]c(=O)c2c(C(F)(F)F)cc(C(F)(F)F)nc21	-11.4% (inactive)
Cc1cccc(N2CCN(C(=O)Cn3ncc4c(=O)oc5ccccc5c43)CC2)c1C	63% (active)
CC(=O)N1CCN(Cc2nc(-c3ccc(Cl)cc3)cs2)CC1	2.89% (inactive)
CCOC(=O)CC(=O)CSc1ccc2nnc(-c3ccc(Cl)cc3)n2n1	1.1% (inactive)
CCCCC(=O)NC(c1ccc(OC)cc1)c1cc([N+](=O)[O-])c2cccnc2c1O (stereo not given)	7.56% (inactive)
COc1cccc(CC2=NOC(C(=O)NC(C)Cc3ccsc3)C2)c1 (stereo not given)	-35% (inactive)
CNC(=O)c1ccccc1Nc1cc(Nc2ccc(C(=O)N(C)C)cc2)ncc1C(F)(F)F	77.1% (active)
N#CC1(NS(=O)(=O)c2cc([N+](=O)[O-])ccc2Cl)CCCCC1	-2.76% (inactive)
O=C(Nc1cccc(NC(=O)c2ccc(-c3ccccc3[N+](=O)[O-])o2)c1)c1ccco1	-5.61% (inactive)
Cc1ccc(CN2C(=O)CCC2CCNCc2cc3c(cc2Cl)OCO3)cc1F (stereo not given)	-1.93% (inactive)
COc1ccc(C2(C)SC(NC(C)=O)=NN2C(C)=O)cc1 (stereo not given)	17.7% (inactive)
O=c1c(Cl)c(Cl)cnn1-c1nc2ccccc2[nH]1	56.5% (active)
CCOC(=O)CSc1ccc(C(=O)N2CCN(c3ccccc3OC)CC2)cc1[N+](=O)[O-]	3.32% (inactive)
COc1cc(C=Nc2ccc(NC(C)=O)cc2)ccc1OC(=O)c1cccs1	-6.6% (inactive)
CN(CC(=O)Nc1ccccc1F)CC(=O)Nc1ccccc1Br	-1.95% (inactive)
C/C(=N\NC(=O)c1ccccc1I)c1ccc(O)cc1	-8.63% (inactive)
O=C(CN1CCOCC1)NCC1(c2ccccc2)CCCC1	4.7% (inactive)
O=C(NC1CC1)C1CCN(C(=O)c2sccc2-n2cccc2)CC1	0.5% (inactive)
COc1ccccc1Nc1ncnc2c1cnn2-c1ccc(C)cc1	-73% (inactive)
Cc1c(C(c2ccc3c(c2)OCCO3)c2c(C)n(C)n(-c3ccccc3)c2=O)c(=O)n(-c2ccccc2)n1C	1.2% (inactive)
O=C(NCCCNc1ccc([N+](=O)[O-])cc1Cl)c1ccc(Cl)cc1	3.65% (inactive)
O=[N+]([O-])c1ccc(Cl)c(S(=O)(=O)n2nnc3ccccc32)c1	-1.22% (inactive)
Nc1cc(Oc2ccc3ccccc3c2)c(Cl)cc1[N+](=O)[O-]	2.07% (inactive)
CC1=C(C(=O)OCc2ccccc2)C(c2cccc(I)c2)C2=C(CC(C)(C)CC2=O)N1 (stereo not given)	6.12% (inactive)
